The entries come from a sample that favours hits as a whole.
EZH2 inh – EZH2 (human) methyltransferase inhibition. Q15910. PRC2 H3K27 methylation, DELFIA TRF, 1 h. inhibition, % at 12.5 µM. actives 0.35% (n = 57,000). AID 651548;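 active = mean inhibition of replicates at least 50% and every single replicate also reaching 50%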;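 note: dimethyl H3K27 on biotinylated H3 21-44 peptide detected by antibody; plate controls were median neutral control wells for no effect and median positive control wells for full effect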
Target sequence (Q15910 whole entry, looked up): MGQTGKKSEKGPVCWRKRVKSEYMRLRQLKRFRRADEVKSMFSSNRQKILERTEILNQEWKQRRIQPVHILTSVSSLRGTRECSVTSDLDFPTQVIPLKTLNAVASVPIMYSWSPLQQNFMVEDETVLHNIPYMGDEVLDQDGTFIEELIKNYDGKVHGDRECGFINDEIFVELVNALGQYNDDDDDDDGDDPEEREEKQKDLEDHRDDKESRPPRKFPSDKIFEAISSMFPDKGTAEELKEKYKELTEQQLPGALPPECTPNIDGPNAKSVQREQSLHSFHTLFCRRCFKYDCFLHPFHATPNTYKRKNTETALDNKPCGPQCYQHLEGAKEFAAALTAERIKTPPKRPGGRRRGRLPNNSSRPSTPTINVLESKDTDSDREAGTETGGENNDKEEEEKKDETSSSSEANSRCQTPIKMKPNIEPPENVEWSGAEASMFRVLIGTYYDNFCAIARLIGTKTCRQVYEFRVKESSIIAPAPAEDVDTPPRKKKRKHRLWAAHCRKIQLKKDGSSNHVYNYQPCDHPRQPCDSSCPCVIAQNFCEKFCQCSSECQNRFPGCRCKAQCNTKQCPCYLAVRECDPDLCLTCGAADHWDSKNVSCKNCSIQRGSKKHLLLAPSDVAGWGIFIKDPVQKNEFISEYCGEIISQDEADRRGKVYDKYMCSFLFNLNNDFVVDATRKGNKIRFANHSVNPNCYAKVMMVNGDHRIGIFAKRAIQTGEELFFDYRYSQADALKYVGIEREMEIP
An asterisk follows results filed as active.

SMILES	EZH2 inh
CCCc1cc(=O)oc2cc(OCc3cc(C(=O)O)oc3C)ccc12	-8.3
COc1ccc(CCNS(=O)(=O)c2cc(C)ccc2OC)cc1	-1.0
O=C1O[C@@H](c2ccccc2)[C@@H](c2ccccc2)N2[C@@H](c3ccccc3OCCO)[C@]3(C(=O)Nc4ccccc43)[C@@H](C(=O)NC[C@H](O)c3ccccc3)[C@H]12	-8.1
O=C1C[C@@H](c2ccc(O)c(O)c2)Oc2cc(O[C@@H]3O[C@H](CO)[C@@H](O)[C@H](O)[C@H]3O)cc(O)c21	5.2
O=C(CCc1ccc(O)cc1)c1c(O)c([C@@H]2O[C@H](CO)[C@@H](O)[C@H](O)[C@H]2O)c(O)c([C@@H]2O[C@H](CO)[C@@H](O)[C@H](O)[C@H]2O)c1O	11.0
COc1ccc(/C=N/NC(=O)c2ccc(C(=O)NO)cc2)c(OC)c1	-0.6
CC1=CC(=O)OC1(O)CCC(C)CC(=O)O (stereo unspecified)	100.1*
Cc1ccc(Cl)cc1NC(=O)CSc1nc2c(c(C(F)(F)F)c1C#N)CCCC2	2.4
C[C@@H]1O[C@@H](Oc2ccc(C3Oc4cc(O)cc(O)c4C(=O)C3O)cc2O)[C@H](O)[C@H](O)[C@H]1O (stereo partly specified)	97.4*
COc1cc(OC)cc(-c2nnc(SCC(=O)Nc3sc4c(c3C#N)CCCC4)o2)c1	67.7*
COc1cccc(C2CC(C(F)(F)F)n3ncc(C(=O)NCc4cccnc4)c3N2)c1 (stereo unspecified)	-4.5
COc1ccc(OC(C)c2nc(-c3ccccn3)no2)cc1 (stereo unspecified)	3.0
CC1(CCOC2OC(CO)C(O)C(O)C2O)CCC2C(=CCC3C(C)(C(=O)O)CCCC23C)C1 (stereo unspecified)	12.8
Cc1cc(C)c(C#N)c(SCC(=O)Nc2sc3c(c2C#N)CCC3)n1	5.9
Cc1ccc(OCC(=O)Nc2nc(C)cc(C)n2)cc1	4.3
NCCCCCCNS(=O)(=O)c1cccc2c(Cl)cccc12	-10.7
COC(=O)c1ccccc1NC(=O)c1ccc(NC(=O)C(C)Oc2ccccc2)cc1 (stereo unspecified)	3.8
N#Cc1c(C(F)(F)F)cc(-c2cccs2)nc1SCC(=O)Nc1c(F)cccc1F	-7.9
CO[C@@H](CN(C)S(=O)(=O)c1ccc(C)cc1)[C@@H](C)CN(Cc1ccccc1Cl)[C@@H](C)CO	37.9
COc1cc(-c2oc3cc(O)cc(O)c3c(=O)c2O[C@@H]2O[C@H](CO)[C@@H](O)[C@H](O)[C@H]2O)ccc1O[C@@H]1O[C@H](CO)[C@@H](O)[C@H](O)[C@H]1O	-8.9
O=C1C[C@@H](c2ccccc2)Oc2cc(O)cc(O)c21	-14.1
c1ccc(-c2noc(COc3cccc4ccccc34)n2)nc1	27.9
N#CCC(=O)Cc1ccccc1[N+](=O)[O-]	2.1
COc1cc(O)c2c(=O)c(OC)c(-c3cc(O)c(OC)c(OC)c3)oc2c1	-16.8
CC(C)=CCc1cc(O[C@@H]2O[C@H](CO)[C@@H](O)[C@H](O)[C@H]2O)cc(CC=C(C)C)c1C(O)C(=O)O (stereo partly specified)	99.5*
SMILES	EZH2 inh
CC(=O)c1c(O)cc(O[C@@H]2O[C@H](CO)[C@@H](O)[C@H](O)[C@H]2O)cc1O	93.9*
O=C(CN1CCN(S(=O)(=O)c2ccc3ccccc3c2)CC1)Nc1cc(Cl)ccc1Cl	-13.4
COc1c(OC)c(O)c2c(=O)c(O)c(-c3ccccc3)oc2c1OC	-30.3
C/C=C/[C@@H](CCn1cc(CCO)nn1)[Si](C)(C)c1ccc(OC)cc1	13.4
O=[N+]([O-])c1ccc(S(=O)(=O)NCCc2nc3ccccc3[nH]2)cc1	-4.6
N#CC(OC1OC(COC2OCC(OC(=O)/C=C/c3ccc(OC4OC(CO)C(O)C(O)C4O)cc3)C(O)C2O)C(O)C(O)C1O)c1ccccc1 (stereo unspecified)	90.4*
O=C(NCCCN1CCCC1=O)c1cc(-c2ccccc2)nc2ccccc12	2.7
CN(CC(=O)Nc1cccc(I)c1)S(=O)(=O)c1ccc(Cl)cc1	52.5*
CC(=O)/C=C/C1(O)C(C)CCC2C(C)(C)CCCC21C (stereo unspecified)	3.1
COc1ccc(OC)c(S(=O)(=O)N2CCC(C(=O)Nc3cc(Cl)ccc3Oc3ccccc3)CC2)c1	9.7
O=C(CCCCCC(=O)Nc1ccccc1O)N/N=C/c1ccc([N+](=O)[O-])c(O)c1	3.5
CC(C(=O)Nc1ccc(Cl)c(Cl)c1)N(c1ccccc1)S(C)(=O)=O (stereo unspecified)	-1.4
CCCCCCCNS(=O)(=O)c1cccc2c(Cl)cccc12	41.3
C[C@@H]1O[C@@H](O[C@H]2[C@H](Oc3cc(O)c4c(c3)O[C@H](c3ccc(O)c(O)c3)CC4=O)O[C@H](CO)[C@@H](O)[C@@H]2O)[C@H](O)[C@H](O)[C@H]1O	4.2
CC1C(=O)C23CC(O)C4C(C)(C(=O)OC5OC(CO)C(O)C(O)C5O)CCCC4(C)C2(O)CCC1C3 (stereo unspecified)	0.0
COc1cc([C@H]2OC[C@H]3[C@@H]2CO[C@H]3c2ccc(OC)c(OC)c2)ccc1O	8.6
C/C=C/[C@H](CC(=O)N1Cc2ccccc2C[C@H]1CO)[Si](C)(C)c1ccc(OC)cc1	56.7*
CC1OC(OCC2OC(Oc3cc(O)c4c(=O)c(-c5ccc(O)cc5)coc4c3)C(O)C(O)C2O)C(O)C(O)C1OC1OC(CO)C(O)C(O)C1O (stereo unspecified)	63.5*
Cn1c(CN2C(=O)CSc3ccc(C(F)(F)F)cc32)nnc1SCc1ccccc1	-6.8
CC(C)(C)c1ccc(C(=O)N2CCN(c3ccc([N+](=O)[O-])c(NCc4cccnc4)c3)CC2)cc1	18.6
Cc1cc(-c2ccccc2)nc(SCC(=O)Nc2sc3c(c2C#N)CCCC3)n1	-1.9
CCc1cc(C(=O)OC)c(NC(=S)Nc2cn(CC)nc2C(N)=O)s1	-1.6
O=c1sc(N2CCN(C3CCCCC3)CC2)nc2ccsc12	4.9
COC(=O)C1=CO[C@@H](O[C@@H]2O[C@H](CO)[C@@H](O)[C@H](O)[C@H]2O)[C@H]2[C@@H]1[C@H](OC(C)=O)C[C@]2(C)O	-12.0
COC(=O)c1ccccc1NC(=O)COc1cc(C)c(Br)c(C)c1	2.4
SMILES	EZH2 inh
CS(=O)(=O)N(CC(=O)NC1CCCCC1)c1ccc2c3c(cccc13)CC2	-7.8
Cc1ccc(NCc2ccc(C(=O)Nc3ccccc3[N+](=O)[O-])cc2)cc1C	2.2
CC(CC[C@]1(C)C2CCC=C(CO)[C@]2(C)CC[C@H]1C)CC(=O)O (stereo partly specified)	14.6
COc1ccc(C(=O)Nc2ccc(CN3C(=O)[C@]4(O[C@H](CC(=O)N5Cc6ccccc6C[C@H]5CO)[C@@H]([Si](C)(C)c5ccc(OC)cc5)[C@@H]4C)c4ccccc43)cc2)cc1	-1.5
CC(C)CC(=O)c1c(O)cc(O)cc1OC1OC(COC(=O)c2cc(O)c(O)c(O)c2)C(O)C(O)C1O (stereo unspecified)	93.9*
O=S(=O)(NCCCCCCc1ccccc1)c1cccc2c(Cl)cccc12	55.5*
COc1ccc(Cl)cc1NC(=O)CN(Cc1ccccc1)S(C)(=O)=O	-4.0

Screens from PubChem BioAssay.
